Laboratory results published in PubChem BioAssay (NCI).
This is part of a sample that, as a whole, favours compounds with a hit. Of some 83,000 tested, about 20% had one in any assay.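 Cell lines were cultured in 96-well plates, exposed to a single compound concentration, and assessed for percent growth 48 hours later.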 Values without a mark were called inactive. Active and inactive are the calls of the source. How the source made its calls: active means growth percent below 10; inactive means the rest.

How the values were obtained:
Test in all cases: NCI-60 one-dose screen, 48 h (100 = growth as untreated, 0 = no growth, -100 = all killed)
Details in all cases: 10 µM unless noted
T-47D breast = system: T-47D breast
BT-549 breast = system: BT-549 breast
MDA-MB-435 melanoma = system: MDA-MB-435 melanoma
MCF7 breast = system: MCF7 breast
HCT-116 colon = system: HCT-116 colon
HCC-2998 colon = system: HCC-2998 colon
KM12 colon = system: KM12 colon
SW-620 colon = system: SW-620 colon

For Nc1nc(Cl)cc(NCc2ccc(CNc3cc(Cl)nc(N)n3)cc2)n1, the growth (T-47D breast) was 69.2%, the growth (BT-549 breast) was 72.6% and the growth (MDA-MB-435 melanoma) was 106%. For the same molecule, the growth (MCF7 breast) was 103%, the growth (HCT-116 colon) was 83.3% and the growth (HCC-2998 colon) was 101%. It also gave a growth (KM12 colon) of 99%.
Molecule Cc1ccc(-c2cn3cc([N+](=O)[O-])ccc3n2)cc1 has a growth (T-47D breast) of 46.6%, a growth (BT-549 breast) of 53.9% and a growth (MDA-MB-435 melanoma) of 70.8%. For the same molecule, the growth (MCF7 breast) was 34.8%, the growth (HCT-116 colon) was 70.3% and the growth (HCC-2998 colon) was 88%. The growth (KM12 colon) was 91.4%.
For COc1ccc(-c2nnc(SCC(=O)Nc3ccc(C(=O)/C=C/c4ccccc4)cc3)o2)cc1OC, the growth (T-47D breast) was 98.7%, the growth (BT-549 breast) was 98.3% and the growth (MDA-MB-435 melanoma) was 92.7%. For the same molecule, the growth (MCF7 breast) was 56%, the growth (HCT-116 colon) was 51.8% and the growth (HCC-2998 colon) was 116%. For the same molecule, the growth (KM12 colon) was 99.6%.
Molecule O=C(O)c1cn(C2CC2)c2cc(N3CCN(C(=O)CSc4nc(NS(=O)(=O)c5ccccc5)cc(=O)[nH]4)CC3)c(F)cc2c1=O has a growth (T-47D breast) of 116%, a growth (BT-549 breast) of 99% and a growth (MDA-MB-435 melanoma) of 90.1%. It also gave a growth (SW-620 colon) of 99.9%, a growth (HCC-2998 colon) of 91.7% and a growth (KM12 colon) of 91.6%.
COc1ccc(/C(Cl)=N/N=C(\Cl)c2cc(OC)c(OC)c(OC)c2)cc1OC(C)=O showed a growth (T-47D breast) of 66.2%, a growth (BT-549 breast) of 96.1% and a growth (MDA-MB-435 melanoma) of 99.9%. For the same molecule, the growth (MCF7 breast) was 93.9%, the growth (HCT-116 colon) was 90.5% and the growth (HCC-2998 colon) was 102%. For the same molecule, the growth (KM12 colon) was 98.2%.
Molecule O=[N+]([O-])c1ccc(NS(=O)(=O)c2ccccc2)c2ccccc12 has a growth (T-47D breast) of 32%, a growth (BT-549 breast) of 37.2% and a growth (MDA-MB-435 melanoma) of 36.8%. It also gave a growth (MCF7 breast) of 42.3%, a growth (HCT-116 colon) of 44.6% and a growth (HCC-2998 colon) of 36.7%. For the same molecule, the growth (KM12 colon) was 40.1%.
O=C(NCCNc1nccc(-c2c(-c3cccc(O)c3)nc3sccn23)n1)c1cccc(C(F)(F)F)c1 was tested, and the growth (T-47D breast) was 69.5%, the growth (BT-549 breast) was 88% and the growth (MDA-MB-435 melanoma) was 21.7%. For the same molecule, the growth (MCF7 breast) was 75.3%, the growth (HCT-116 colon) was 74.3% and the growth (HCC-2998 colon) was 117%. The growth (KM12 colon) was 80.9%.
Cc1cc(Nc2ccc(Cl)c(Cl)c2)nc(N)n1 showed a growth (T-47D breast) of 79.5%, a growth (BT-549 breast) of 94.4% and a growth (MDA-MB-435 melanoma) of 98.3%. It also gave a growth (MCF7 breast) of 84.4%, a growth (HCT-116 colon) of 86.4% and a growth (HCC-2998 colon) of 113%. For the same molecule, the growth (KM12 colon) was 91.3%.
In the case of COc1cc(/C=C\c2cc(/C=C\c3ccc(O)c(OC)c3)n(C(=O)CNc3ccccc3OC)n2)ccc1O, the growth (T-47D breast) is reported as 91.8%, the growth (BT-549 breast) is reported as 66% and the growth (MDA-MB-435 melanoma) is reported as 6.34% (active). The growth (SW-620 colon) was 36.4%, the growth (HCC-2998 colon) was 112% and the growth (KM12 colon) was 46.2%.
In the case of Cc1cc(NC(=O)c2cccc(C(F)(F)F)c2)ccc1-n1ccc2c(NC(=O)c3ccccc3)nccc21, the growth (T-47D breast) is reported as 78.8%, the growth (BT-549 breast) is reported as 88.7% and the growth (MDA-MB-435 melanoma) is reported as 105%. It also gave a growth (MCF7 breast) of 103%, a growth (HCC-2998 colon) of 115% and a growth (KM12 colon) of 100%.
For COc1ccc(/C=C/C(=O)/C=C(/C=C/c2ccc(OC)c(OC)c2OC)OB(F)F)c(OC)c1OC, the growth (T-47D breast) was 50.4%, the growth (BT-549 breast) was 31.4% and the growth (MDA-MB-435 melanoma) was 0.716% (active). The growth (SW-620 colon) was 8% (active), the growth (HCC-2998 colon) was 59.2% and the growth (KM12 colon) was 22.8%.
In the case of CN1CCN(C(=O)/C=C/c2ccc([N+](=O)[O-])o2)CC1, the growth (T-47D breast) is reported as 110%, the growth (BT-549 breast) is reported as 105% and the growth (MDA-MB-435 melanoma) is reported as 72.7%. For the same molecule, the growth (MCF7 breast) was 68.7%, the growth (HCT-116 colon) was 81.6% and the growth (HCC-2998 colon) was 103%. For the same molecule, the growth (KM12 colon) was 83.9%.
With N#Cc1c(N)nc(Cl)c(C#N)c1C(=O)c1ccccc1 the growth (T-47D breast) was 42.4%, the growth (BT-549 breast) was 24.9% and the growth (MDA-MB-435 melanoma) was 14.6%. For the same molecule, the growth (MCF7 breast) was 18.9%, the growth (HCT-116 colon) was 30.2% and the growth (HCC-2998 colon) was 76.5%. It also gave a growth (KM12 colon) of 28%.
CC(=O)O[C@@H]1[C@@H](OC(C)=O)[C@H](OC(C)=O)CO[C@H]1Nc1cccc2ccccc12 gave a growth (T-47D breast) of 86.6%, a growth (BT-549 breast) of 89.1% and a growth (MDA-MB-435 melanoma) of 102%. It also gave a growth (SW-620 colon) of 98.4%, a growth (HCC-2998 colon) of 94.2% and a growth (KM12 colon) of 84.2%.
With NC(N)=N/N=C/c1ccc([N+](=O)[O-])cc1 the growth (T-47D breast) was 98.7%, the growth (BT-549 breast) was 85.5% and the growth (MDA-MB-435 melanoma) was 112%. The growth (MCF7 breast) was 93.1%, the growth (HCT-116 colon) was 90.6% and the growth (HCC-2998 colon) was 99.9%. It also gave a growth (KM12 colon) of 103%.
Molecule CC12CCC3C(CCC4CC(O)CCC43C)C1C/C(=C/O)C(=O)O2 (stereo not given) has a growth (T-47D breast) of 106%, a growth (BT-549 breast) of 109% and a growth (MDA-MB-435 melanoma) of 111%. It also gave a growth (MCF7 breast) of 102%, a growth (HCT-116 colon) of 104% and a growth (HCC-2998 colon) of 103%. The growth (KM12 colon) was 97.8%.
With CC(=O)N1N=C(CCC(=O)c2nc3ccc([N+](=O)[O-])cc3[nH]2)OC1c1ccc(O)cc1 (stereo not given) the growth (T-47D breast) was 85.5%, the growth (BT-549 breast) was 101% and the growth (MDA-MB-435 melanoma) was 105%. The growth (SW-620 colon) was 102%, the growth (HCC-2998 colon) was 98.7% and the growth (KM12 colon) was 95.8%.
CCN(CC)c1ccc(C2CC(c3cc(OC)c(OC)c(OC)c3)=NN2)cc1 (stereo not given) was tested, and the growth (T-47D breast) was 29.9%, the growth (BT-549 breast) was -2.69% (active) and the growth (MDA-MB-435 melanoma) was 21.6%. The growth (MCF7 breast) was 6.88% (active), the growth (HCT-116 colon) was 9.61% (active) and the growth (HCC-2998 colon) was 21.2%. For the same molecule, the growth (KM12 colon) was 11.1%.
